TWEAK-Fn14 inh = TWEAK-Fn14 signaling inhibition; TWEAK-stimulated Fn14 reporter cells, luciferase luminescence, 8 h; inhibition, % at 10 µM; hit rate 2% among 360,000; AID 1159606; in the data active = inhibition above about 50%
TROY signal inh = blocks TROY-dependent signaling in reporter cells. Q293 LMP1-TROYcd NF-kB luciferase reporter, 4 h. inhibition, % at 10 µM. hit rate 0.98% among 360,000. AID 1347056;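 active = compounds whose plate-normalised and pattern-corrected inhibition of the luciferase reporter signal at the single screening dose is 50% or more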
LMP1 NFkB inh = inhibitors of Epstein-Barr LMP1-induced NF-kappaB reporter; inhibition, % at 12.5 µM; AID 504558; LMP1-induced NF-kappaB luciferase reporter cells, luminescence; hit rate 0.69% among 350,000; in the data active = inhibition above about 41%; inconclusive = no clear call, values can overlap the other calls
LGR2 antag = Drosophila LGR2 receptor signaling inhibition; HEK293 LGR2, CRE-luciferase, bursicon-stimulated, 4 h; inhibition, % at 9.99 µM; hit rate 0.35% among 380,000; AID 720647;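 active = drop in luminescence signal, shown as inhibition above about 50% in the replicate tests, limit read from the data, passing the limit was not always enough; inconclusive = probably only some replicates passing the limit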;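 note: agonist challenge used bursicon conditioned medium at about half maximal strength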
EWS-Fli block = inhibitors of EWS/Fli oncoprotein transcriptional activity; A673 NR0B1-luciferase reporter, viability-normalised; inhibition, % at 12.6 µM; hit rate 0.67% among 350,000; AID 651661;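 active = mean inhibition of at least 50% after viability correction, with every replicate also passing that limit; inconclusive = mean reaches 50% but only one of two replicates passes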;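 note: firefly luciferase signal divided by Alamar Blue viability fluorescence both relative to DMSO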
Numbers stand for hits; i = inactive; ? = inconclusive; nt = no result shown; ! = a repeat was not active. A selection: hits, their analogues and other compounds. The true share with any hit is near 2.6%.

SMILES	TWEAK-Fn14 inh	TROY signal inh	LMP1 NFkB inh	LGR2 antag	EWS-Fli block
C/C=C/c1cnc2c(c1)C(=O)N([C@@H](C)CO)C[C@@H](C)[C@@H](CN(C)C(=O)Cc1ccccc1)O2	nt	nt	nt	i	i
O=C(N/N=C/c1cc(Br)ccc1O)c1ccccc1Cl	i	i	51.4	i	i
Cc1cc(/C=N/NC(=O)c2cccs2)c(C)n1-c1ccccc1	80	63	i	nt	nt
O=C(Nc1ccccc1O)c1ccc(NS(=O)(=O)c2cccc3cccnc23)cc1	i	i	47.1	i	i
CC(=O)N1[C@H](CO)[C@@H](c2ccccc2)[C@@H]1CN(C(=O)c1cccc(F)c1)C(C)C	nt	nt	nt	i	i
Cc1ccc2sc(NC(=O)CSc3nc(C)cc(C)c3C#N)nc2c1	i	i	i	nt	nt
Cc1nc(SCCC(=O)O)c2cc(-c3ccccc3)sc2n1	i	i	i	i	62.9
O=C(Nc1ccc(N2CCN(C(=O)c3ccccc3)CC2)cc1)c1ccc(Br)o1	i	i	i	nt	nt
COc1ccc(/C=N/Nc2nncc3ccccc23)cc1	i	i	i	i	66.9
Cc1ccccc1NC1=C/C(=N\S(=O)(=O)c2cccs2)c2ccccc2C1=O	102	67	91	nt	nt
CN1/C(=C\C(=O)COc2ccc3c(c2)OCO3)C(C)(C)c2ccccc21	64	69	i	nt	nt
Cc1ccc(S(=O)(=O)NC23CC4CC(CC(C4)C2)C3)cc1	i	i	i	i	i
COc1ccc(S(=O)(=O)N(C)C[C@H]2Oc3ccc(NS(=O)(=O)c4ccc(Cl)cc4)cc3CC(=O)N([C@H](C)CO)C[C@H]2C)cc1	nt	nt	nt	i	i
Cc1ccc(S(=O)(=O)N(C)C[C@@H]2Oc3ccc(NC(=O)Nc4ccc(F)cc4)cc3CC(=O)N([C@H](C)CO)C[C@H]2C)cc1	nt	nt	nt	i	i
COCCCn1nnnc1SCC(=O)Nc1nc2ccccc2s1	i	81	i	i	i
O=C(C1CC1)N1CC(=O)N2[C@H](C1)[C@H](c1ccc(C#CCc3ccccc3)cc1)[C@@H]2CO	nt	nt	nt	i	i
Cc1cc(C)n(C(=O)/C(C#N)=N/Nc2cc(Cl)cc(Cl)c2)n1	51	68	i	nt	nt
Cn1ncc2c(Nc3ccc(Br)cc3)nc(Nc3ccc(Br)cc3)nc21	53.0	i	i	i	i
Cn1c(CN2CCCCC2)nc2cc(NC(=O)c3ccccc3Cl)ccc21	52	i	i	i	i
COCCC(=O)N1CCCC(C(=O)c2ccc(C(F)(F)F)cc2)C1 (stereo not drawn)	i	i	49.0	i	i
CC(C)N1C(=O)/C(=C\c2nc3ccccc3c(=O)n2-c2ccccc2)c2ccccc21	54	i	i	?	nt
N#CCCN(C(=O)Nc1ccccc1)c1ccccc1	i	i	i	nt	nt
Oc1ccccc1/C=N/Nc1nccnc1Cl	i	i	57.8	nt	nt
Cc1cc(=O)[nH]c(N/N=C/c2ccccc2Cl)n1	i	i	i	i	i
COc1cccc(/C=N/Nc2ncnc3scc(-c4ccccc4)c23)c1O	63.5	i	80.6	i	nt
SMILES	TWEAK-Fn14 inh	TROY signal inh	LMP1 NFkB inh	LGR2 antag	EWS-Fli block
C[C@@H]1CN([C@@H](C)CO)C(=O)c2cc(NC(=O)Nc3cccc4ccccc34)ccc2O[C@@H](C)CCCCO[C@@H]1CN(C)CC1CCCCC1	nt	nt	nt	i	81.7
Cc1cc(C(C)(C)C)cc(S(=O)(=O)Nc2cccc(C(=O)O)c2)c1C	i	i	i	i	i
C[C@@H]1CN([C@H](C)CO)C(=O)c2cc(NC(=O)NC3CCCCC3)ccc2O[C@@H](C)CCCCO[C@@H]1CN(C)S(=O)(=O)c1cccs1	nt	nt	nt	i	i
O=C(CC1CS(=O)(=O)CC1CC(=O)Nc1ccc2c(c1)OCCO2)Nc1ccc2c(c1)OCCO2 (stereo not drawn)	91	i	i	?	i
Cc1noc(C)c1NC(=O)Nc1ccc2c(c1)C(=O)N([C@H](C)CO)C[C@H](C)[C@H](CN(C)Cc1ccccc1)O2	nt	nt	nt	i	i
CCOC(=O)[C@H]1[C@H]2COc3ccc(OC)cc3[C@@H]2N2C(=O)CN(C)C(=O)[C@@]12C	i	i	47	i	i
Cc1nc(-c2ccc(C(=O)Nc3cccc(F)c3)cc2)cs1	92	56	i	60	i
COc1ccc2cc3cc(C(=O)NCCN4CCc5ccccc5C4)sc3nc2c1	i	i	i	i	i
CC(=O)c1c(C)[nH]c(C(=O)Nc2cc(C)cc(C)c2)c1C	i	i	i	nt	nt
N#Cc1c2ccc(O)cc2n2ccccc12	55.7	i	i	i	i
COc1ccccc1NS(=O)(=O)c1cccc(NC(=O)Nc2cccc(Cl)c2)c1	81	51	i	i	nt
CCCC(=O)Nc1ccc2c(c1)C(=O)N(C)C[C@@H](OC)[C@H](C)CN(C(=O)c1ccccc1F)[C@@H](C)CO2	nt	nt	nt	i	i
COc1ccccc1NS(=O)(=O)c1cccc(NC(=O)NCCCl)c1	i	i	i	i	i
O=C(CCn1cnc(-c2ccccc2)c1-c1ccccc1)N/N=C/c1ccc(O)cc1	i	i	i	i	i
O=C(C[C@@H]1CC[C@@H]2[C@H](COC[C@@H](O)CN2Cc2nccs2)O1)NCc1ccc(-c2ccccc2)cc1	nt	nt	nt	i	i
COc1ccc(S(=O)(=O)Nc2ccc3c(c2)C(=O)N([C@@H](C)CO)C[C@@H](C)[C@H](CN(C)C(=O)C2CCCCC2)OCCCC[C@@H](C)O3)cc1	nt	nt	nt	i	i
CCOC(=O)c1c(C)[nH]c(C(=O)COC(=O)CCSc2ccccc2)c1C	i	i	i	i	i
C[C@@H]1CCCCO[C@H](CN(C)C(=O)Nc2ccc(C(F)(F)F)cc2)[C@H](C)CN([C@H](C)CO)C(=O)c2cc(NC(=O)Nc3ccccc3)ccc2O1	nt	nt	nt	i	i
COc1ccc(-c2ccc(C3[C@H]4CNC[C@@H]3N4C(=O)Nc3cccc(OC)c3)cc2)cc1 (stereo partly drawn)	nt	nt	nt	i	58.9!
C[C@H](CO)N1C[C@H](C)[C@H](CN(C)C(=O)Nc2ccccc2)Oc2ccc(NC(=O)c3ccncc3)cc2C1=O	nt	nt	nt	i	nt
O=C(c1ccc(F)cc1)N1CCC(C(=O)N2CCN(c3ncccn3)CC2)CC1	i	i	i	i	i
CCOC(=O)c1c(-c2ccc(OC)cc2)csc1/N=C/C1=C(O)CCCC1=O	i	i	53	i	nt
O=C(NNc1ccc(F)cc1F)c1c(F)cccc1Cl	57.8	i	i	i	i
COC(=O)C1Cc2c([nH]c3ccccc23)C2CCC(=O)N12 (stereo not drawn)	i	i	i	i	i
O=S(=O)(c1ccccc1)N1CCN(Cc2cccc(Cl)c2)CC1	79	i	i	nt	nt
SMILES	TWEAK-Fn14 inh	TROY signal inh	LMP1 NFkB inh	LGR2 antag	EWS-Fli block
O=C(O)C1CCCCC1C(=O)N1CC=C(c2ccccc2)CC1 (stereo not drawn)	80	68	i	i	nt
O=C(Nc1ccc2c(c1)OCCO2)c1ccccc1	i	i	i	nt	nt
CC(C)(C)c1ccc(Nc2n[nH]c3ccccc23)cc1	53	53	nt	i	i
CC(=O)c1ccc(NC(=S)Nc2ccc(N3CCOCC3)cc2)cc1	i	51	i	i	i
CC1=NN(c2ccccc2)C(=O)C1=Cc1ccccc1	i	i	i	i	i
COc1ccc(-c2ccc(C(=O)Nc3cccc(C(C)=O)c3)c3occc23)c(C)c1	i	i	nt	i	i
CC(=O)N1CCN(c2cc(-c3ccccc3)nc3cc(-c4cccc(Cl)c4)nn23)CC1	55	i	i	i	i
C[C@H]1CN([C@@H](C)CO)C(=O)Cc2cc(NC(=O)C3CC3)ccc2O[C@H]1CN(C)Cc1ccc(Cl)c(Cl)c1	nt	nt	nt	i	nt

From PubChem
